Results taken from PubChem BioAssay (NCI).
Compounds without any hit were thinned out: in the full panel of roughly 79,000, 15% have a hit. Cut-off read from the data, not from the text of the source: active = growth inhibition above about 70%; inactive = the rest.

How the values were obtained:
[1] = NCI Yeast Anticancer Drug Screen. Data for the rad50 strain (AID 155);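 note: 0% = growth of vehicle-only cultures of the same strain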; details: S. cerevisiae rad50 strain growth inhibition; at 50.0 µM; stronger effect = higher value
Method in brief: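 Vehicle-treated cultures provide the reference for the growth inhibition reported for compound-exposed, repair-deficient yeast.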

[2] = NCI Yeast Anticancer Drug Screen. Data for the mec2-1 strain (AID 157); details: S. cerevisiae mec2-1 strain, at 50.0 µM, stronger effect = higher value
Method in brief: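 mec2-1 yeast strain, carrying an alteration in DNA damage repair or cell cycle control, was exposed to compounds; growth inhibition was measured relative to vehicle-treated controls.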

[3] = NCI Yeast Anticancer Drug Screen. Data for the sgs1 mgt1 strain (AID 161);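 note: 0% = growth of cultures given vehicle only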; details: S. cerevisiae sgs1 mgt1 strain, at 50.0 µM, stronger effect = higher value
Method in brief: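 Yeast cells carrying a defined DNA-repair defect were exposed to test compounds. Growth inhibition was measured relative to vehicle-treated controls.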

[4] = NCI Yeast Anticancer Drug Screen. Data for the cln2 rad14 strain (AID 165);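 note: 0% = growth equal to vehicle treated cultures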; details: S. cerevisiae cln2 rad14 strain, at 50.0 µM, stronger effect = higher value
Method in brief: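 Yeast carrying cln2 and rad14 alterations (cell cycle control and DNA damage repair) were exposed to compounds. Growth inhibition was measured against vehicle-treated controls.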

[5] = NCI Yeast Anticancer Drug Screen. Data for the bub3 strain (AID 167); details: S. cerevisiae bub3 mutant strain, at 50.0 µM, stronger effect = higher value
Method in brief: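 Mutant yeast screening strain plus compound; vehicle-treated cultures serve as the 0% inhibition reference.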

[6] = NCI Yeast Anticancer Drug Screen. Data for the mlh1 rad18 strain (AID 175); details: S. cerevisiae mlh1 rad18 strain growth inhibition; at 50.0 µM; stronger effect = higher value
Method in brief: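 Growth inhibition of the yeast strain was measured after compound exposure and expressed relative to vehicle-treated controls. The strain carries defined defects in DNA damage repair.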

Measured: growth inhibition

C=C(Nc1ccc([N+](=O)[O-])cc1[N+](=O)[O-])c1c/c(=N\NC(N)=S)c2ccccc2o1
inactive: [1] 25.1% | [2] -16% | [3] -3.85% | [4] 15.6% | [5] 16.4% | [6] 6.45%

NC(=O)NC12CC3CC(CC(C3)C1)C2
inactive: [1] 13.3% | [2] -5.8% | [3] 13.1% | [4] -0.75% | [5] 4.9% | [6] 2.75%

CC(N)C(C)Cc1ccccc1 (stereo not given)
inactive: [1] -20.2% | [2] -21.4% | [3] -19.7% | [4] 65.7% | [5] -31.9% | [6] -14.6%

COc1cc2c(cc1OC)-c1cc3ccc(OC)c(OC)c3c[n+]1CC2
inactive: [1] -8.55% | [2] -21.8% | [3] 23.6% | [4] -14.1% | [5] -9.45% | [6] -4.35%

Cc1cc(Cc2c(F)c(F)c(Cc3cc(C)no3)c(F)c2F)on1
inactive: [1] 8.35% | [2] 5.6% | [3] 8.85% | [4] 1.1% | [5] 0.4% | [6] 18.1%

NC(=S)NNC(=O)c1ccc([N+](=O)[O-])cc1
inactive: [1] 10.4% | [2] 18.9% | [3] -3.1% | [4] -17.9% | [5] 1.35% | [6] 36.9%

Cc1ccccc1S(=O)(=O)OC1NS(=O)(=O)c2ccccc21 (stereo not given)
inactive: [1] 15.8% | [2] -1% | [3] -36.9% | [4] -15.6% | [5] -23.3% | [6] 2.9%

C=CCOC(=O)Nc1ccc(S(=O)(=O)CC)cc1
inactive: [1] -0.95% | [2] 5.95% | [3] -4.55% | [4] -21.6% | [5] 22.8% | [6] -1.65%

CCCNCC(O)COc1ccc2c3c(c(=O)oc2c1)CCC3 (stereo not given)
inactive: [1] 1.15% | [2] 10.8% | [3] -23.9% | [4] -8.25% | [5] -29.8% | [6] -15.8%

CN(C)CCC(c1ccccc1)C(CO)c1ccccc1 (stereo not given)
inactive: [1] -24.6% | [2] 8.75% | [3] 9.9% | [4] 7.65% | [5] -2.1% | [6] 12.7%

O=C1C=C(Nc2ccccc2C(=O)CC(=O)C(=O)Nc2cccc([N+](=O)[O-])c2)c2ccccc2C1=O
inactive: [1] -15.2% | [2] 12.3% | [3] -7.2% | [4] 12.3% | [5] -15.5% | [6] -7.1%

Nc1cc2c(cc1[N+](=O)[O-])-c1cccc(F)c1C2
inactive: [1] 63.6% | [2] 7.65% | [3] 0.65% | [4] 10.8% | [5] -9.15% | [6] 33%

Cc1ccc2c(c1)C(C)(C)CCC2
inactive: [1] -2.1% | [2] -18.4% | [3] -18.4% | [4] -59.6% | [5] -9.1% | [6] 4.95%

Cc1ncc([N+](=O)[O-])n1CC[N+](C)([O-])CCCCn1ccnc1[N+](=O)[O-] (stereo not given)
inactive: [1] 16.9% | [2] -20.6% | [3] 20.6% | [4] -41.5% | [5] -3.95% | [6] -9%

CC(=O)/C(=C/c1ccco1)CC(=O)O
inactive: [1] -15.1% | [2] -22.1% | [3] -12.9% | [4] 4.05% | [5] -18.4% | [6] -5%

COC(=O)C1OC(O[C@H]2CC[C@]3(C)[C@H]4CC=C5[C@@H]6CC(C)(C)CC[C@]6(C(=O)OC6OCC(O)C(O)C6OC6OC(C)C(OC7OCC(O)C(O)C7O)C(OC7OCC(O)(CO)C7O)C6O)[C@H](O)C[C@@]5(C)[C@]4(C)CC[C@H]3C2(C)C)C(O)C(O)C1O (stereo not given in full)
inactive: [1] 16.1% | [2] -10.3% | [3] -6.1% | [4] 34.6% | [5] 13.6% | [6] 10.3%

CCC(=O)Oc1ccc(CCC(C)=O)cc1
inactive: [1] -0.55% | [2] -6.35% | [3] -14.2% | [4] -38.9% | [5] -10.6% | [6] 30.5%

Cn1c(=O)c2c(nc3sc4nc5ccccc5nc4n32)n(C)c1=O
inactive: [1] -9.7% | [2] -15.9% | [3] -5.45% | [4] -25.4% | [5] -30.4% | [6] 13.1%

COc1ccc(/C(C)=N/[O-])cc1CS[n+]1ccccc1
inactive: [1] 15.1% | [2] 27.7% | [3] 47.4% | [4] -4.4% | [5] 59.2% | [6] 48.6%

CCc1c(C)c2n(c1C)C(=O)C=C2N(CC)CC
inactive: [1] -11.2% | [2] -18.1% | [3] -38.1% | [4] -6.45% | [5] -2% | [6] -20.6%

S=C(Nc1ccc2ccccc2c1)Nc1ccc2ccccc2c1
inactive: [1] 22% | [2] 10.9% | [3] 14.4% | [4] -30.6% | [5] 5.4% | [6] -2%

COc1ccc(C(C)c2cc(OC)c(OC)cc2OC)cc1 (stereo not given)
inactive: [1] 17.6% | [2] 10.8% | [3] 25.6% | [4] -29.2% | [5] 44.2% | [6] 37.8%

CCOC(=O)NC(Nc1ccc(F)cc1F)(C(F)(F)F)C(F)(F)F
inactive: [1] 12.8% | [2] -23.4% | [3] -15.7% | [4] 10.2% | [5] -14.8% | [6] 1.4%

CCCSCCC(N)C(=O)O (stereo not given)
inactive: [1] -33.2% | [2] -15.9% | [3] 0.55% | [4] -5.7% | [5] -2.9% | [6] -4.95%

CC1OC(C)(CCc2ccccc2)OC1C (stereo not given)
inactive: [1] 0.4% | [2] -46.8% | [3] 11.7% | [4] -12.2% | [5] -21.6% | [6] -8%

CC(CCC(=O)O)C1CCC2C3CCC4CC(OC=O)CCC4(C)C3CC(=O)C12C (stereo not given)
inactive: [1] -5.9% | [2] -3.25% | [3] -12.8% | [4] 0.15% | [5] -1.6% | [6] -13.9%

O=C(Nc1cc(NC(=O)n2nnc3ccccc32)c(Br)cc1Br)n1nnc2ccccc21
inactive: [1] 51.4% | [2] 25% | [3] 27.2% | [4] 24.2% | [5] 2.15% | [6] 27.8%

O=c1[nH]c(=O)c2c(Cl)cccc2[nH]1
inactive: [1] 7.2% | [2] 9.9% | [3] 5.35% | [4] -22% | [5] -2.7% | [6] -4.1%

CCCCc1c(OCC)cc2n(CC)c3ccccc3n2c1=O
inactive: [1] -8.45% | [2] -9.85% | [3] 0.8% | [4] -10.9% | [5] -45% | [6] -11.9%

CC(C)(C)[Si](C)(C)OCC1CCC(n2cnc3c(=O)[nH]cnc32)O1 (stereo not given)
inactive: [1] 14.7% | [2] -6.75% | [3] 7.6% | [4] -4.1% | [5] 12.8% | [6] -7.25%

COc1ccc2c3c([nH]c2c1)CCN(Cc1ccccc1)C3
inactive: [1] -31.1% | [2] -21.6% | [3] 13.8% | [4] 19.6% | [5] 15.2% | [6] 1.1%

CC(=O)NC1C(OCc2ccccc2)OC(CO)C(O)C1OCc1ccccc1 (stereo not given)
inactive: [1] 27.3% | [2] -18.2% | [3] 15.6% | [4] -24.1% | [5] -2.9% | [6] -11.8%

CS(=O)(=O)OCCCCOS(C)(=O)=O
inactive: [1] -9.5% | [2] -23.9% | [3] 8.55% | [4] 2% | [5] 12.1% | [6] 0.05%

c1ccc2c(c1)N=C(c1cccc3ccccc13)CC(c1cccc3ccccc13)S2 (stereo not given)
inactive: [1] -28% | [2] -20.9% | [3] -46.5% | [4] -3.25% | [5] -18.9% | [6] -37%

CSc1cc(C)c(OC(=O)Nc2cc(C)ccc2C)c(C)c1
inactive: [1] -3.45% | [2] 0.8% | [3] 3% | [4] 1% | [5] 33.2% | [6] 9.75%

CC(NC(=O)c1cnc2ccccc2n1)C(=O)O (stereo not given)
inactive: [1] -19.4% | [2] -24.4% | [3] -29.8% | [4] -16.4% | [5] 4.05% | [6] -24.8%

Cn1c(COc2ccc(/C=N\NC(=O)c3ccc(C(=O)N/N=C/c4ccc(OCc5c[n+]6ccccc6n5C)cc4)cc3)cc2)c[n+]2ccccc12
inactive: [1] -5% | [2] 3.5% | [3] -2.85% | [4] 26.7% | [5] 1.6% | [6] -36.8%

COC12OCCN(C)C1=CC(=O)C1=NNC(C)C12 (stereo not given)
inactive: [1] -37% | [2] -1.6% | [3] -8% | [4] -27% | [5] -11.8% | [6] -36.5%

C=C(Br)c1ccc2c(c1)OCO2
inactive: [1] 30% | [2] 15.7% | [3] 20.9% | [4] 8% | [5] 4.05% | [6] -8.55%

COc1nc2[nH]ccc2c(=O)n1C
inactive: [1] -10.9% | [2] -20.1% | [3] -9.1% | [4] 10.3% | [5] -10.4% | [6] 17.4%
